High-throughput results from PubChem BioAssay.
AmpC inh detg: inhibitors of E. coli AmpC beta-lactamase with detergent. P00811. AmpC hydrolysis of nitrocefin, absorbance 480 nm, 0.01% Triton. Potency, µM (series often up to 114 µM), for the others: at the highest dose activity change, negative = inhibition, most hits filed as inhibitors. actives 0.041% (n = 370,000). AID 485294;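 further: 0% = no-compound wells and -100% = no-enzyme wells; nearly all actives have a fitted effect of over 25% in size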
Target sequence (P00811 whole entry, looked up): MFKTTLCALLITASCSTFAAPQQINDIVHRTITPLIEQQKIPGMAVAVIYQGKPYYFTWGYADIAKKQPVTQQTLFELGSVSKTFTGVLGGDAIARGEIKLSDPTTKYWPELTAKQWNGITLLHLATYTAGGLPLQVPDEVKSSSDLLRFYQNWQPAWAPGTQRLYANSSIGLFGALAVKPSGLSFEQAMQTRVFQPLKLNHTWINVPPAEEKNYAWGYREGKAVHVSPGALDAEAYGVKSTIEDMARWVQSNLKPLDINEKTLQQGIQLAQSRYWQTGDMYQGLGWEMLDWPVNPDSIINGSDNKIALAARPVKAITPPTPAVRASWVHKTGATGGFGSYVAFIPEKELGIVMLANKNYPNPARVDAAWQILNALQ
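AmpC (5.3 nM in the dispensed reagent) in 20 mM phosphate pH 7.0 with 0.01% (detergent screen) or 0.0001% Triton X-100 was preincubated with compounds for 15 min at room temperature. Nitrocefin was then added from an 800 uM solution, and hydrolysis was followed at 480 nm.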
AmpC no deterg: inhibitors of E. coli AmpC beta-lactamase without detergent | AmpC nitrocefin hydrolysis, absorbance 480 nm, 0.0001% Triton | Potency, µM (highest dose often 57.1 µM), for inactives: top-dose activity change, negative = inhibition, usual class: inhibitors | actives 0.52% (n = 330,000) | AID 485341;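 further: plate controls were no compound for no effect and no enzyme for full effect; nearly all actives have a fitted effect of over 20% in size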
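AmpC (5.3 nM in the dispensed reagent) in 20 mM phosphate pH 7.0 with 0.01% (detergent screen) or 0.0001% Triton X-100 was preincubated with compounds for 15 min at room temperature. Nitrocefin was then added from an 800 uM solution, and hydrolysis was followed at 480 nm.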
Sm TGR block: blocks Schistosoma mansoni thioredoxin glutathione reductase | purified TGR, DTNB reduction, TNB absorbance 405 nm | Potency, µM (top dose mostly 114 µM), for inactives: at the highest dose activity change, negative = inhibition, actives largely listed as inhibitors | actives 3% (n = 360,000) | AID 485364; further: nearly all actives have a fitted effect of over 60% in size
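Kinetic colorimetric format: TGR-catalysed, NADPH-driven DTNB reduction monitored via TNB absorbance. Enzyme dispensed at 20 nM; compound exposure 15 min at room temperature before reaction start.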
The depositor's hits bear a star; ? = inconclusive; . = not tested or not shown. Sampled rows, rich in hits. Any-hit rate of the full collection: about 3.3%. The call rests on the fitted dose curve; in most records, active means well fitted curve in the direction sought with a large enough effect; inconclusive means small, poorly fitted or top-dose-only effect, or another doubt; inactive means no such curve, though single readings can be large; an effect the other way counts as inactive or inconclusive. Unless noted, on the % scale 0 is the no-effect control and ±100 the full control effect; potency means the concentration at half of the fitted maximal effect.

SMILES	AmpC inh detg	AmpC no deterg	Sm TGR block
c1ccc(C[n+]2cccc(-c3ccccc3)c2)cc1	-10%	-18%	1%
O=C(c1ccc(F)cc1Cl)N1CCN(CCc2ccccc2)CC1	-11%	81%	-5%
CCOc1cc(/C=N/NC(=O)c2ccc(-c3csc(Nc4ccc(C)cc4)n3)cc2)ccc1OCC(=O)O	-2%	1.4µM*	0%
O=C(NCCCNc1ccc([N+](=O)[O-])cc1)C(F)(F)F	1%	0%	6%
O=S(=O)(c1cccc(NC(=S)Nc2ccc(Br)cc2Cl)c1)N1CCOCC1	-8%	-47%	14µM*
NS(=O)(=O)c1ccc(CCNC(=O)CCS(=O)(=O)c2ccc(Br)cc2)cc1	0%	-1%	0%
CCOC(=O)/C(=C/C=C1\Sc2cc(C)c(C)cc2N1CC)C(C)=O	10%	-1%	45µM*
Cc1occc1C(=O)NCc1cccs1	1%	-20%	-16%
CC(C)(C)c1ccc(-c2nc3[nH]c(=O)cc(NC(=O)c4ccco4)n3n2)cc1	-2%	-34%	-4%
Cc1nn(C(C)C(=O)N2CCN(c3ccc(Cl)cc3)CC2)c(=O)c2cc3occc3n12 (configuration not stated)	-1%	.	-15%
O=C(/C=C/c1ccccc1)Nc1cccc(C(=O)O)c1	3%	-15%	9%
CN(CCCNC(=O)CSc1cc(=O)n(C)c2cc(Cl)ccc12)Cc1ccccc1	-3%	82%	-15%
NC(N)=NS(=O)(=O)c1ccc(NC(=S)Nc2ccc(F)cc2)cc1	-1%	-5%	0%
CSc1nnc(CNS(=O)(=O)c2ccc(Br)cc2)n1C	-13%	-8%	10%
Cc1cccc2c1NC1(CCCC1)CC2C (configuration not stated)	-5%	-13%	?
CC(C)C1OC2(C)OC(=N)C1(C#N)C(C#N)(C#N)C2c1ccccc1 (configuration not stated)	-13%	-55%	?
Nc1nc2nonc2nc1N	2%	-7%	-27%
COc1ccc(C(=O)N/N=C/c2ccc(N3CCOCC3)o2)cc1OC	?	29%	7.9µM*
CC1(C)CC(=O)C(N=Nc2cccc(F)c2C#N)=C(O)C1	4%	-3%	14µM*
O=c1cc(-c2ccc(O)cc2)oc2c(O)c(O)c(O)c(O)c12	5%	-37%	4µM*
CC(/C=C/c1ccco1)=N\NC(=O)c1cc(C)[nH]n1	?	32%	28µM*
O=C(NCC(c1ccco1)N1CCc2ccccc2C1)C(=O)Nc1ccc(F)cc1F (configuration not stated)	?	-25%	-9%
CC(Sc1nnc(C2CC2)n1C1CC1)C(=O)c1ccc(F)cc1 (configuration not stated)	11%	18%	-24%
Cc1nn(CCCC(=O)NCc2ccc(F)cc2)c(=O)c2c1sc1ccccc12	23%	.	1%
CCCOC1CCCN(C(=O)c2cc(COc3ccc(F)c(F)c3)on2)C1 (configuration not stated)	?	60%	0%
SMILES	AmpC inh detg	AmpC no deterg	Sm TGR block
CCOC(=O)c1sc(=S)n(-c2ccccc2)c1NC(C)=O	0%	-7%	45µM*
COc1ccc(Cn2ccnc2SCC(=O)Nc2nc3ccccc3s2)cc1	-1%	.	-1%
O=C(CCl)Nc1c2c(nn1-c1ccccc1)CSC2	2%	-14%	10µM*
Cc1oc(-c2ccccc2F)nc1CS(=O)(=O)CC(=O)NC1CCCC(C)C1C (configuration not stated)	-9%	86%	-22%
CCCCNC(=O)N(O)C1N(/N=C/c2ccccc2F)C(=S)SC1(C)C (configuration not stated)	1%	-24%	-19%
CCOc1ccc(N2C(=O)CC(N)C2=O)cc1 (configuration not stated)	-4%	-1%	3.5µM*
COCc1cc(CNC(=O)C2CCC(=O)N(Cc3ccccc3OC)C2)[nH]n1 (configuration not stated)	-7%	-1%	?
Cc1cccc2nc(CSc3ccc(Cl)cc3)cn12	3%	-12%	0%
O=C(NCCc1ccccc1)c1ccc(CSc2nc3cccnc3n2Cc2ccccc2)cc1	5%	.	1%
CC1(C)CC(=O)C(c2c[nH]c3ccccc23)C(=O)C1	-9%	-50%	20µM*
